Assay results taken from PubChem BioAssay (Tox21).
“And” between values parts separate entries of the source, which are not always exact repeats. Equal values may be shown once. The source made the active and inactive calls. Entries that show only a call come without a potency. The call rests on the fitted dose curve.

Target: Estrogen receptor (Homo sapiens) (UniProt P03372)
Assay: qHTS assay to identify small molecule agonists of the estrogen receptor alpha (ER-alpha) signaling pathway in the presence of an antagonist (AID 1259383); further: nearly all actives have a fitted effect of over 15% in size
Settings: VM7Luc4E2 cells, ERE-luciferase, +ICI-182,780, 22 h; series mostly up to 92.4 µM
Text: National Center for Advancing Translational Sciences [NCATS] NIH Chemical Genomics Center [NCGC] U.S. Environmental Protection Agency [EPA] National Institutes of Environmental Health Sciences [NIEHS] National Toxicology Program [NTP] Assay overview: Estrogen receptor (ER), a member of nuclear hormone receptor plays an important role in development, metabolic homeostasis and reproduction. Two subtypes of ER, ER-alpha and ER-beta, have similar expression patterns with some uniqueness in both types. Endocrine disrupting chemicals (EDCs) and their interactions with steroid hormone receptors like ER causes disruption of normal endocrine function. Therefore, it is important to understand the effect of environmental chemicals in ER signaling pathway. For identifying ER agonists, VM7Luc4E2 cell line has been used in the current assay. VM7Luc4E2 cell line (provided by Denison MS, University of California) endogenously expresses full-length ER-alpha and is stably transfected with a plasmid containing four estrogen responsive elements (ERE) upstream of a luciferase reporter gene. This current screening for measuring luciferase reporter gene activity using VM7Luc4E2 cells against Tox21 10K library collection is a confirmation study on agonist mode screening in presence of ER-antagonist (ICI-182,780) at 10.0nM final concentration.
Assay Protocol Summary: VM7Luc4E2 cells were cultured in phenol red free assay medium containing 10% charcoal stripped FBS for 5 days prior to the assay. The cells were dispensed at 4,000 cells in 4uL of assay medium per well into white wall/solid-bottom 1536-well plates (Corning Life Sciences, Corning, NY) using a Multidrop Combi (Thermo Fisher Scientific Inc., Waltham, MA) dispenser. After the assay plates were incubated at 37C and 5% CO2 for 24hr, 1uL of 10.0nM (final concentration) ICI-182,780 or assay buffer was added using two separate tips of Flying Reagent Dispenser (FRD, Aurora Discovery, San Diego, CA). Then 23nL of compounds dissolved in DMSO at 15 concentrations and positive controls or DMSO only was transferred to the assay plates by a Pintool station (Wako, San Diego, CA). The assay plates were incubated at 37C and 5% CO2 for 22hr. For luciferase read, 4uL/well ONE-Glo reagent (Promega Corporation, Madison, WI) was added to each well using FRD and after 30min incubation at room temperature, luminescence signal was measured on ViewLux plate reader (PerkinElmer, Shelton, CT).
Potency means the concentration at half of the fitted maximal effect.

Chain of Estrogen receptor (Homo sapiens) (P03372 whole entry, looked up): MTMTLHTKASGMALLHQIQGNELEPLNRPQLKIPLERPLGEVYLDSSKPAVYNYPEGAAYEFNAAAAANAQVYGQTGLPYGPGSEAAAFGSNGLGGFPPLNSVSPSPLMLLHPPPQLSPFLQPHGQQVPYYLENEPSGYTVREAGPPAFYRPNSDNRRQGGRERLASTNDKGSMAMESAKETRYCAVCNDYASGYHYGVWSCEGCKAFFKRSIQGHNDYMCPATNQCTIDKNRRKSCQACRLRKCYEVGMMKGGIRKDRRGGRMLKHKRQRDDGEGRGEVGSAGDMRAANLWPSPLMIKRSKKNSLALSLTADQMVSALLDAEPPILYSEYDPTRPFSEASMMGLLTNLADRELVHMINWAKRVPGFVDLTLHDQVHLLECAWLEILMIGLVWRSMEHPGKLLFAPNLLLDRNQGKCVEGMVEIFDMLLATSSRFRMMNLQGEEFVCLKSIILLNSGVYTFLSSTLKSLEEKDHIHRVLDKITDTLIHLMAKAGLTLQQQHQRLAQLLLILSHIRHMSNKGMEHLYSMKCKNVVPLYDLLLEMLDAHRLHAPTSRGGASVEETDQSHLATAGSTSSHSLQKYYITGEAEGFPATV

| SMILES | Potency |
| --- | --- |
| COC(=O)C1=C(C)NC(C)=C(C(=O)OCC(C)C)C1c1ccccc1[N+](=O)[O-] (stereo not given) | inactive |
| CCCCCCCCCCCC(=O)NCCCN(C)C | inactive |
| Cn1cc(C(=O)[C@@H]2CCc3nc[nH]c3C2)c2ccccc21 | inactive |
| O=C1c2c(O)ccc(Nc3ccc(CCO)cc3)c2C(=O)c2c([N+](=O)[O-])ccc(O)c21 | inactive |
| CC(C)(C)C(=O)OCOC(=O)C1N2C(=O)CC2S(=O)(=O)C1(C)C (stereo not given) | inactive |
| COC(=O)C1=C(C)NC(C)=C(C(=O)OCCc2ccc(N3CCN(C(c4ccccc4)c4ccccc4)CC3)cc2)C1c1cccc([N+](=O)[O-])c1 (stereo not given) | inactive |
| CCCC(c1cc(C(C)(C)C)c(O)cc1C)c1cc(C(C)(C)C)c(O)cc1C | inactive |
| CCCC/C=C/CCCCO | inactive |
| CC(C)n1nc(-c2cc3cc(O)ccc3[nH]2)c2c(N)ncnc21 | inactive |
| CC(=O)N1CCN(c2ccc(OC[C@H]3CO[C@](Cn4ccnc4)(c4ccc(Cl)cc4Cl)O3)cc2)CC1 | inactive |
| NC(=O)N1C(=O)C(C(=O)c2cc(Cl)cs2)c2cc(F)c(Cl)cc21 (stereo not given) | inactive |
| CC[C@H](c1ccc(O)cc1)[C@@H](CC)c1ccc(O)cc1 | 4.3 nM (active) and 8.4 nM (active) |
| Cc1cc2c(cc1C(F)(F)F)N(C(=O)Nc1ccc(Oc3cccnc3C)nc1)CC2 | inactive |
| CCN(Cc1cccnc1)C(=O)c1cccc(Cl)c1[C@]1(C)C(=O)N(Cc2ccc(OC)cc2OC)c2ccc(Cl)cc21 | inactive |
| Cc1ccc(O)c2ncccc12 | inactive |
| CCC(N)(CO)CO | inactive |
| CC(C)(C)CC(C)(C)c1ccc(O)c(Cc2ccc(Cl)cc2Cl)c1 | inactive |
| O=c1cccccc1O | inactive |
| O=C(O)c1cc(O)c2c(c1)C(=O)c1cccc(O)c1C2=O | inactive |
| Cc1cc(O)c(Cl)c(C)c1Cl | inactive |

| SMILES | Potency |
| --- | --- |
| CCCCCCCCCCCCCCCS(=O)(=O)Oc1ccccc1 | inactive |
| O=C(Nc1cccc(Cl)c1)OCC#CCCl | inactive |
| C[n+]1ccn(Cc2ccccc2)c1 | inactive |
| NC(=O)C1(N2CCCCC2)CCN(CCCN2c3ccccc3CCc3ccc(Cl)cc32)CC1 | inactive |
| Clc1ccc2cc3ccccc3cc2c1 | inactive |
| CC1=NC(C)OC1C (stereo not given) | inactive |
| Cc1c(C)c2c(c(C)c1O)CCC(C)(COc1ccc(CC3SC(=O)NC3=O)cc1)O2 (stereo not given) | inactive |
| OC1(c2ccc(Cl)c(C(F)(F)F)c2)CCN(CCCC(c2ccc(F)cc2)c2ccc(F)cc2)CC1 | inactive |
| CCCCCCCCS(=O)C(C)Cc1ccc2c(c1)OCO2 (stereo not given) | inactive |
| CCCCCCC[N+](CC)(CC)CCCCc1ccc(Cl)cc1 | inactive |
| CCCN(CCC)C(=O)C(CCC(=O)OCCCN1CCN(CCOC(=O)Cc2c(C)n(C(=O)c3ccc(Cl)cc3)c3ccc(OC)cc23)CC1)NC(=O)c1ccccc1 (stereo not given) | 11.9 µM (active) |
| Oc1ccc(Cl)cc1Sc1cc(Cl)ccc1O | inactive |
| OCCN1CCN(CC/C=C2/c3ccccc3Sc3ccc(C(F)(F)F)cc32)CC1 | inactive |
| CC(C)(C)CC(C)(C)c1ccc(OCCOCC[N+](C)(C)Cc2ccccc2)cc1 | inactive |
| N#CSc1ccc(N)c([N+](=O)[O-])c1 | inactive |
| CC(C)(C)NC(=O)[C@@H]1C[C@@H]2CCCC[C@@H]2CN1C[C@@H](O)[C@H](Cc1ccccc1)NC(=O)[C@H](CC(N)=O)NC(=O)c1ccc2ccccc2n1 | inactive |
| COc1cc(-c2nc(NC(=O)c3cc4cc(C)cc(C)c4n3CC(=O)O)sc2CCC2CCCCC2)c(OC)cc1Cl | inactive |
| COc1cccc2c1C(=O)c1c(O)c3c(c(O)c1C2=O)C[C@@](O)(C(=O)CO)C[C@@H]3O[C@H]1C[C@H](N)[C@H](O[C@@H]2CCCCO2)[C@H](C)O1 | inactive |
| CCC(C)(C)C1CCCCC1OC(C)=O (stereo not given) | inactive |
| O=C(Oc1ccccc1)c1ccccc1C(=O)Oc1ccccc1 | inactive |
